Measurements reported in PubChem BioAssay AID687001 (Broad Institute, 2013).
Results with a measured potency or affinity are listed apart. Activity calls are given as the source filed them.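 How the source made its calls: active means signal-lowering compounds whose fitted half-maximal concentration is at or below twice the top tested dose in every run; inconclusive means runs disagree, flat 30 to 70% inhibition, or poor curve fit; inactive means the rest.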

Target: Protein S100-A4 (Homo sapiens) (UniProt P26447)
Sequence (P26447 whole entry, looked up): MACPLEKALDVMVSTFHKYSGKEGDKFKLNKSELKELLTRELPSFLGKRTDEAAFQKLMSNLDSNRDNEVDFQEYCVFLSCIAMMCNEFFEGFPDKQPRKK
Test: S100A4-myosin IIA binding inhibitor potency, dose response, biochemical, fluorescence polarization, cherry-picked hits (AID 687001);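 further: 0% = DMSO neutral control wells and -100% = TFP positive control wells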
Settings: FP, S100A4/TAMRA-myosin IIA peptide binding; series mostly up to 11 µM

outcome, inactive:
CCCCCC(=O)Nc1ncc2c(n1)CC(c1cccs1)CC2=O (stereo not drawn)
O=C(NCCC1CCCCN1S(=O)(=O)c1ccccc1)C(=O)NCC1CCCO1 (stereo not drawn)
CN1C(=O)c2cc(NC(=O)C3CCC3)ccc2OC[C@@H]2O[C@@H](CC(=O)NCc3ccccc3F)CC[C@@H]21
Cc1cnc(C(=O)OCC(=O)c2ccccc2)cn1
CN1c2ccc(-c3cccc(C#N)c3)cc2[C@H]2[C@H](CCN2S(=O)(=O)c2ccccc2F)[C@H]1CO
Cc1cc(C)c(C(=O)COC(=O)CNC(=O)c2ccccc2C)c(C)c1
Cc1cccc(NS(=O)(=O)c2c(C(=O)N3CCOCC3)c(C)n(C)c2C)c1C
CCCc1cc(=O)[nH]c(SCC(=O)N2CCc3ccccc32)n1
C(=Cc1nc2ccccc2o1)c1ccc2c(c1)OCO2
CCOc1ccc(NC(=O)CSc2nccn(-c3ccc4c(c3)OCCO4)c2=O)cc1
CCCc1cn(CC[C@@H]2CC[C@H](NC(=O)C3CCCC3)[C@H](CO)O2)nn1
C[C@@H]1CN([C@H](C)CO)C(=O)c2cc(-c3ccc(F)cc3)cnc2O[C@H]1CN(C)Cc1cncnc1
Cc1ccccc1S(=O)(=O)NCC[C@H]1CC[C@H](NC(=O)C2CCC2)[C@H](CO)O1
O=C(c1cccc(F)c1)N1CC[C@H]2[C@H](CO)Nc3ccc(-c4ccc(F)cc4)cc3[C@H]21
CCOc1ccc(C(=O)NC2CCN(C(=O)Nc3ccc(F)cc3)CC2)cc1
CNC[C@H]1Oc2c(NC(=O)Nc3ccc(C(F)(F)F)cc3)cccc2C(=O)N([C@@H](C)CO)C[C@H]1C
O=C1CNC[C@H]2[C@@H](c3ccc(C#CC4CCCC4)cc3)[C@@H](CO)N12
C[C@@H]1CCCCO[C@H](CN(C)S(=O)(=O)c2cccs2)[C@@H](C)CN([C@@H](C)CO)C(=O)c2cc(NS(=O)(=O)c3cccs3)ccc2O1
O=C(CSc1n[nH]c(-c2ccc(Br)cc2)n1)NC1CCCC1
CCOC(=O)[C@]12CCCC=C1N(Cc1ccccc1)C(=O)[C@H](CC(=O)NCCCN1CCCC1=O)C2
O=C(C[C@H]1CC[C@H]2NC[C@H](O)COC[C@@H]2O1)NCCN1CCCCC1
Cc1ccccc1CNS(=O)(=O)c1c(C(=O)N2CCCC2)c(C)n(C)c1C
CCN(CC(=O)Nc1c(F)cccc1F)C(=O)c1ccc(OC)c(S(=O)(=O)NC2CCCC2)c1
C[C@@H]1CN([C@H](C)CO)C(=O)Cc2cc(NS(=O)(=O)c3ccccc3)ccc2O[C@@H]1CN(C)Cc1ccccc1
Cc1ccc(C(=O)N2CCN(c3ccc([N+](=O)[O-])c(N4CCOCC4)c3)CC2)cc1
O=C(C1CCCC1)N1C[C@@H]2[C@H](c3ccccc31)[C@@H](CO)N2C(=O)c1ccccc1F
CN(C)CC(=O)N[C@H]1CC[C@@H](CC(=O)NCc2ccc(Cl)cc2)O[C@@H]1CO
Cc1ccc(S(=O)(=O)N[C@H]2C=C[C@@H](CC(=O)NC3CCCCC3)O[C@@H]2CO)cc1
CC(C)NC(=O)N(C)C[C@@H]1Oc2cc(-c3ccncc3)ccc2S(=O)(=O)N([C@H](C)CO)C[C@H]1C
CCCNC(=O)Nc1ccc2c(c1)OC[C@H](C)N(C(=O)C1CC1)C[C@H](C)[C@@H](OC)CN(C)C2=O
O=C(Cc1ccncc1)NCC[C@@H]1CC[C@@H](NC(=O)C2CCOCC2)[C@@H](CO)O1
Cc1ccc(S(=O)(=O)Nc2ccc3c(c2)C(=O)N([C@H](C)CO)C[C@@H](C)[C@@H](CN(C)C(=O)NC(C)C)OCCCC[C@@H](C)O3)cc1
COc1ccc(NC(=O)Nc2ccc3c(c2)C(=O)N([C@H](C)CO)C[C@H](C)[C@H](CN(C)Cc2ccc(C(F)(F)F)cc2)OCCCC[C@H](C)O3)cc1
O=C(C[C@@H]1CC[C@@H](NC(=O)NC2CCCC2)[C@H](CO)O1)NCc1ccc(F)cc1
Cc1cc(NC(=O)CCC(=O)N(Cc2ccco2)C2(C(=O)NC3CCCC3)CCC(C)CC2)no1 (stereo not drawn)
COc1ccc2c3c([nH]c2c1)[C@H](CO)N(S(C)(=O)=O)CC31CN(CC2CCOCC2)C1
C[C@H](NC(=O)C[C@H]1C[C@@H]2c3cc(NC(=O)CN(C)C)ccc3O[C@@H]2[C@H](CO)O1)c1ccccc1

Activity change, negative = inhibition, inactive:
Cc1ccc(/C=C2/SC(=O)N(CC(=O)N3CCOCC3)C2=O)s1 7.53% [at 2.6 µM]
